Mcl1-Bid inh = Mcl-1/Bid binding inhibitors, primary screen, biochemical, TR-FRET, 1536-well | Induced myeloid leukemia cell differentiation protein Mcl-1 (Homo sapiens), Q07820 | TR-FRET Mcl-1/Bid-Dy647 peptide binding | inhibition, % at 21.7 µM | 220,000 tested, 0.97% active;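 active means compounds that cut the binding signal by more than half at the single screening dose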;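 further: His-tagged Mcl-1 with europium anti-His antibody binding Bid BH3 peptide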
Target sequence (Q07820 whole entry, looked up): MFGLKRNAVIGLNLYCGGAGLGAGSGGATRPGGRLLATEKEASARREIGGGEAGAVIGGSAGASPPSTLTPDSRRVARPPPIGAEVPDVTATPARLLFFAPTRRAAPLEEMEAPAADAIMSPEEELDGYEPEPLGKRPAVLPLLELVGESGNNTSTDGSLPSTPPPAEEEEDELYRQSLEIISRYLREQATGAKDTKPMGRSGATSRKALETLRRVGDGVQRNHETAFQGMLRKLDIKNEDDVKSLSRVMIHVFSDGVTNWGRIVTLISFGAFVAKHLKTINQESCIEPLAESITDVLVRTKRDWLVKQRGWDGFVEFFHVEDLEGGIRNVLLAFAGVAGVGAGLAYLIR
eIF4E-4G inh = eIF4E–eIF4G protein interaction inhibitors, primary screen, biochemical, uHTS, TR-FRET, eIF4GI fragment; 220,000 tested, 0.37% active; TR-FRET eIF4E-eIF4GI(517-606) binding, 2 h; inhibition, % at 21.7 µM; Eukaryotic translation initiation factor 4E (Mus musculus) + Eukaryotic translation …
14-3-3 Bad PPI = inhibitors of 14-3-3 zeta/Bad binding, primary screen, biochemical, TR-FRET, bovine 14-3-3 zeta. 14-3-3 protein zeta/delta (Bos taurus), P63103. TR-FRET 14-3-3zeta/Dy647-pBad peptide displacement, 1 h. inhibition, % at 21.7 µM. 220,000 tested, 0.71% active. AID 781, 2007;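 active means inhibition above about 70%, limit read from the data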
Target sequence (P63103 whole entry, looked up): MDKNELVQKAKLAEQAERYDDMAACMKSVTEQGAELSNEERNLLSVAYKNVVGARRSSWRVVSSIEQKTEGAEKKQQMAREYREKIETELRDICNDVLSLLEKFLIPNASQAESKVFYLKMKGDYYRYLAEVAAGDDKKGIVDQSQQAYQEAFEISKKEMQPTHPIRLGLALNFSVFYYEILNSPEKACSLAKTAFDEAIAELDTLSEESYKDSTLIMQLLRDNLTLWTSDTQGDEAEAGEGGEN
Bim-Mcl-1 = inhibitors of Bim peptide binding to Mcl-1, primary screen, biochemical, bead-based flow cytometry, multiplex. 190,000 tested, 0.1% active. AID 1009, 2008. inhibition, % at 10 µM. Induced myeloid leukemia cell differentiation protein Mcl-1 (Homo sapiens), Q07820. Bim peptide-Mcl-1 binding; in the data active means inhibition above about 40%
Mcl1 Noxa PPI = Mcl-1/Noxa binding inhibitors, primary screen, biochemical, TR-FRET, 1536-well; Induced myeloid leukemia cell differentiation protein Mcl-1 (Homo sapiens), Q07820; TR-FRET Mcl-1/Noxa peptide binding, 2 h; inhibition, % at 21.7 µM; 220,000 tested, 1.5% active;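 active means compounds that cut the protein-peptide binding signal by more than 50% relative to plate controls in a single-dose test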;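 further: His-tagged Mcl-1 with rhodamine Noxa BH3 peptide and terbium anti-His antibody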
NCF1 inh = p47phox/p22phox peptide binding inhibitors, primary screen, biochemical, uHTS, NADPH oxidase regulatory subunit | Neutrophil cytosol factor 1 (Homo sapiens), P14598 | fluorescence polarization, 2 h | inhibition, % at 24.7 µM | 220,000 tested, 0.53% active | AID 1274, 2008
Large screens that a line does not name were inactive; ! = not confirmed by another sample; [ ] = dose if it differs, or a comment. Shown are actives, neighbours in structure and some others; about 3.3% of the full set was active somewhere.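 How the source made its calls, unless noted: active means inhibition above about 30% (limit read from the data); inactive means the rest.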

CCOC(=O)CSc1nn(C)c(=S)s1	Mcl1-Bid inh 57
CN(C)c1ccc(C(=O)/C=C/c2ccc(Br)cc2)cc1	Bim-Mcl-1 82.0
N#CC1=C(O)C(c2ccccc2)n2c1nc(=O)c1ccccc12 (centres undefined)	14-3-3 Bad PPI 90
O=C(CN1C(=O)S/C(=C\c2ccccc2)C1=O)NNC(=O)c1ccccc1O	none
Cc1c(N2C(=O)CSC2c2ccc(F)cc2)c(=O)n(-c2ccccc2)n1C (centres undefined)	none (no result: Bim-Mcl-1)
N#CC(=NCc1cccnc1)C1=C(O)c2ccccc2C1=O	none (no result: Bim-Mcl-1)
CN(Cc1ccccc1)c1ccc(S(=O)(=O)N2CCC(C(=O)O)CC2)cc1[N+](=O)[O-]	none
CCOc1cc(/C=N/N=C2/NC(=O)C(CC(=O)O)S2)ccc1OCc1ccc(Cl)cc1Cl (centres undefined)	Mcl1 Noxa PPI 55
CCOC(=O)C1=C(C)Nc2ccccc2N=C1NC(=O)c1ccc(Cl)c(S(=O)(=O)N2CCCC2)c1	none
O=C(NNC(=S)NCc1ccco1)c1ccc(S(=O)(=O)N2CCOCC2)cc1	none
COc1ccc(CNC(=O)CCC(=O)Nc2nnc(CC(C)C)s2)cc1	none (no result: Bim-Mcl-1)
COc1cc(/C=N/N=C2/NC(=O)C(CC(=O)O)S2)ccc1OCc1ccc(Cl)cc1 (centres undefined)	none
COc1ccc(OC)c(/C=N\NC(=O)CSc2nnc(CCCc3ccc(OC)c(C)c3)o2)c1	none
Cc1ccc(Cn2c(=N)n(CC(=O)c3ccccc3)c3ccccc32)cc1	none
COc1cc(C#N)c(NC(=S)N2CCOCC2)cc1OC	none
CN=c1scc(-c2ccccc2F)n1/N=C/c1ccc[nH]1	none
NNc1cc([N+](=O)[O-])cc2c1C(=O)N(Cc1ccccc1)S2=O (centres undefined)	Mcl1 Noxa PPI 58
CCOC(=O)c1ccc(NC(=O)Nc2ccc(Cl)cn2)cc1	NCF1 inh 36.1
O=C1C(C=NCc2ccncc2)=C(O)c2ccccc21	Mcl1-Bid inh 96
CC(=O)NN1C(=O)c2ccccc2NC1c1ccoc1 (centres undefined)	none
CCOC(=O)c1c(C)oc2c1c(C(c1cccnc1)N1CCCCC1)c(O)c1ccccc12 (centres undefined)	Mcl1-Bid inh 60, Mcl1 Noxa PPI 98
CC(C)CN(C(=O)COC(=O)c1cc2c(s1)CCC2)C1CCS(=O)(=O)C1 (centres undefined)	Mcl1 Noxa PPI 55.4
CC(CCCC(C)(C)O)NCc1cn[nH]c1-c1ccc2c(c1)OCO2 (centres undefined)	none
COc1ccccc1NC(=O)Cn1cnc2c(nnn2-c2ccc(C)cc2)c1=O	none
COc1ccc(-c2cc(C(F)(F)F)nc(SCC(=O)N3CCOCC3)n2)cc1OC	none
CC(C)N=c1scc(-c2cccs2)n1/N=C/c1ccc(O)c(O)c1O	Mcl1 Noxa PPI 51.5
CC1=NN(c2nc3ccccc3[nH]2)C(=O)C1Cc1ccccc1 (centres undefined)	none (no result: Bim-Mcl-1)
O=C(CC1NCCNC1=O)Nc1cccc([N+](=O)[O-])c1 (centres undefined)	Bim-Mcl-1 58.0
CCc1cc(C(N)=S)ccn1	Mcl1 Noxa PPI 53
CC1C/C(=C/c2ccco2)C(=O)/C(=C/c2ccco2)C1 (centres undefined)	Mcl1 Noxa PPI 53
CC(C)(C)c1[nH]nc2c1C(c1cccnc1)C(C#N)=C(N)O2 (centres undefined)	none
O=C(O)CC(CCc1ccccc1)OC1OC(CO)C(O)C(O)C1O (centres undefined)	Mcl1 Noxa PPI 92.3 (no result: Bim-Mcl-1)
Cc1[nH]c2ccccc2c1/C=C/c1nc2ccccc2c(=O)[nH]1	Mcl1-Bid inh 64, 14-3-3 Bad PPI 82, Mcl1 Noxa PPI 74 (no result: Bim-Mcl-1)
CCNC(=O)COC(=O)c1cc(-c2ccc(OC)cc2)nc2ccccc12	none
CC(C)n1c(=S)[nH]c2c1c(=O)[nH]c(=O)n2C	Mcl1 Noxa PPI 54.4
O=C(COc1ccccc1)Nc1nnc(-c2ccc3c(c2)CCCC3)o1	NCF1 inh 168
Cc1ccccc1Nc1nc(N)nc(COC(=O)C(NC(=O)c2ccco2)C(C)C)n1 (centres undefined)	none
CC(C)CNC(=O)c1cccc(NC(=O)c2ccc(Cl)c([N+](=O)[O-])c2)c1	Bim-Mcl-1 45
CN(C)c1ccc(NC(=O)COC(=O)c2cc(Cl)ccc2[N+](=O)[O-])cc1	Mcl1 Noxa PPI 53.5
C=CCN1C(=O)/C(=C/c2ccc(OC(C)=O)c(OCC)c2[N+](=O)[O-])SC1=S	none
CC(=O)Oc1ccc(C(c2ccc(OC(C)=O)cc2)c2ccccn2)cc1	Mcl1-Bid inh 87
Cc1ccc(C(=O)Nc2ccc(C(=O)O)cc2)cc1S(=O)(=O)Nc1cccc([N+](=O)[O-])c1	none
Clc1cccc(N/N=C/c2ccc(N3CCOCC3)s2)c1	Mcl1 Noxa PPI 87
CC(C)CC1NC(=O)N(CC(=O)N2c3ccccc3NC(=O)C2(C)C)C1=O (centres undefined)	Mcl1 Noxa PPI 82.4
COc1ccc(NC(=O)c2ccc(-c3ccc([N+](=O)[O-])cc3)o2)cc1	Mcl1 Noxa PPI 51
O=c1[nH]c(NC2CCCCC2)c([N+](=O)[O-])c(=O)[nH]1	none
O=C(NCCO)C(O)C(O)C(=O)NCCO (centres undefined)	none
O=C(O)CNc1nc(-c2ccccc2)nc2c1oc1ccccc12	none (no result: Bim-Mcl-1)
COc1ccc(C2=NOC3(CC(=O)N(c4ccc(F)cc4)C3=O)C2)cc1 (centres undefined)	none (no result: Bim-Mcl-1)
O=C(CSc1ccccn1)Nc1ccc2c(c1)C(=O)c1ccccc1C2=O	Mcl1-Bid inh 76.6, Mcl1 Noxa PPI 71.9
COc1ccc(CCNC(=O)Cn2cnc3ccccc3c2=O)cc1OC	none
Cc1ccccc1-c1ccc(Nc2ccc(N3CCOCC3)cc2)nn1	Mcl1 Noxa PPI 69
Oc1c(Br)cc(C=Nc2ccc3nc(-c4ccccc4)[nH]c3c2)c(O)c1Br	Mcl1 Noxa PPI 94
Cc1ccc(-n2c(SCC(=O)NCCN3C(=O)CSC3=O)nnc2-c2ccccc2)cc1C	Mcl1-Bid inh 52
CCOC(=O)CC(C(=O)OCC)P(=O)(c1ccccc1)c1ccccc1 (centres undefined)	none
CCn1c(-c2cc(-c3cc(C)ccc3C)nc3ccccc23)n[nH]c1=S	none
CN(C)c1ccc(CC(=O)c2nc3ccccc3s2)cc1	Mcl1 Noxa PPI 76
COc1ccc(C(=O)N(Cc2ccccc2)Cc2cc3cc4c(cc3[nH]c2=O)OCCO4)cc1	Mcl1-Bid inh 95
